For some of these results: Potency and affinity values are given separately.
How the values were obtained:
Design in all cases: scale not given: direction of the effect not stated beside the values
[1] = target: Protein translocase subunit SecA (Escherichia coli (strain K12)) (UniProt P10408); assay: Assay to Identify E. coli SecA ATPase Inhibitors; type: functional; settings: 30 µM
[2] = target: T1, Ubiquitin-activating enzyme e1, putative (Leishmania donovani (strain BPK282A1)) (UniProt E9BSI1); assay: Leishmania donovani Ubiquitin Activating Enzyme (LdE1); type: functional; settings: 30 µM
T1 sequence (whole entry): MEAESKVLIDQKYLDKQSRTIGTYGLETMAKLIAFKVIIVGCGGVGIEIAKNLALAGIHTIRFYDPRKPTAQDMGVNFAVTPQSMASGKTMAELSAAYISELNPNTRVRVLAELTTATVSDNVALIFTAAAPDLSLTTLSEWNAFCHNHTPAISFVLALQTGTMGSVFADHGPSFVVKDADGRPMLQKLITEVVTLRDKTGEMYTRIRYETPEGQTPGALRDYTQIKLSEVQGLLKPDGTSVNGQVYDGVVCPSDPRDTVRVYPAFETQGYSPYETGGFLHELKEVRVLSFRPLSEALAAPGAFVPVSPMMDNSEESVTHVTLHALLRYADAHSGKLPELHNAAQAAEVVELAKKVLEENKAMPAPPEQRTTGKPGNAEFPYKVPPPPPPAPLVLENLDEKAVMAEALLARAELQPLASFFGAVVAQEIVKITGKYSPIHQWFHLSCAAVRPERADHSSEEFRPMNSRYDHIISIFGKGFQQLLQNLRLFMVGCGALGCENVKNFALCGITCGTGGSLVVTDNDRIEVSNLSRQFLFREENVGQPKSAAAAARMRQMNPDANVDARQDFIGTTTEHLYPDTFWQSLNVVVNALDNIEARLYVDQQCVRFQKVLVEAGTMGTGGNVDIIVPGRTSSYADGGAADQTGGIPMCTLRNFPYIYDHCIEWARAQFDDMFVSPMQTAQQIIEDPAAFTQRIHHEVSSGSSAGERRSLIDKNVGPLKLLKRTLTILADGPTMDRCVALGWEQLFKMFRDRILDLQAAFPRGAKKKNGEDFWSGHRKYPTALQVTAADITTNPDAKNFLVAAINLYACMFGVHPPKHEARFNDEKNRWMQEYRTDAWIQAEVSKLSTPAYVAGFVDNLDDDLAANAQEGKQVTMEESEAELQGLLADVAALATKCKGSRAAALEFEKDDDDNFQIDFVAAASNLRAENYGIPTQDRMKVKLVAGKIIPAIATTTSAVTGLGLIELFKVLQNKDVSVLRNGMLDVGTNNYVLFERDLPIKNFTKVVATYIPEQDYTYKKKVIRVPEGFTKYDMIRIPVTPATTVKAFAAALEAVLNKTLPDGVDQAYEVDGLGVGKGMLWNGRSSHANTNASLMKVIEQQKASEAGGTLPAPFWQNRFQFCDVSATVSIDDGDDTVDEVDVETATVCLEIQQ

[3] = target: AMP-activated protein kinase, AMPK (Homo sapiens) (UniProt P54646+O43741+P54619+Q9UGJ0+Q9Y478+Q13131+Q9UGI9); assay: AMP-dependent Kinase enzyme assay. An in vitro enzyme assay that detects ADP turnover that is directly proportional to AMPK activity. This uses naive AMPK that is activated during the assay with MK-8722; type: functional; settings: 30 µM
[4] = target: Sialic acid-binding Ig-like lectin 9 (Homo sapiens) (UniProt Q9Y336); assay: Hs-Siglec9 ALPHAscreen SOP 20170721; settings: 10 µM
Chain of Sialic acid-binding Ig-like lectin 9 (Homo sapiens) (Q9Y336 whole entry): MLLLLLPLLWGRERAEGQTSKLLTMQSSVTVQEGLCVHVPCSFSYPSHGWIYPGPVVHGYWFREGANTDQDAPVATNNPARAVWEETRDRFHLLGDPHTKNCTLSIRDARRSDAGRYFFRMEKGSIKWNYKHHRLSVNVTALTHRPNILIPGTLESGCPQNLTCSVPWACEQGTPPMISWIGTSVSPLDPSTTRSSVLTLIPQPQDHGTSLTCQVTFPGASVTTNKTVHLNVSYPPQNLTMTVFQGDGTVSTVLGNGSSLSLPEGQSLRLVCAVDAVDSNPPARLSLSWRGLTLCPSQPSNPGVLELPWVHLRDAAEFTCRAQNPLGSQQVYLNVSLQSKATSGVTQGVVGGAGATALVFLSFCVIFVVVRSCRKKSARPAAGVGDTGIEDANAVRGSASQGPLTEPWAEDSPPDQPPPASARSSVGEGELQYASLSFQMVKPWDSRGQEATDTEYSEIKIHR

[5] = system: Trypanosoma cruzi; assay: Trypanosoma cruzi phosphomannomutase and mannose-1-phosphate guanylyltransferase assay; type: functional; settings: 10 µM
[6] = target: T2, Arginase-2, mitochondrial (Homo sapiens) (UniProt P78540); assay: in vitro enzyme assay to detect the production of urea directly proportional to the activity of Arginase II; type: functional; settings: 33.3 µM; further: in the data most compounds retested in dose-response had high values
T2 sequence (whole entry): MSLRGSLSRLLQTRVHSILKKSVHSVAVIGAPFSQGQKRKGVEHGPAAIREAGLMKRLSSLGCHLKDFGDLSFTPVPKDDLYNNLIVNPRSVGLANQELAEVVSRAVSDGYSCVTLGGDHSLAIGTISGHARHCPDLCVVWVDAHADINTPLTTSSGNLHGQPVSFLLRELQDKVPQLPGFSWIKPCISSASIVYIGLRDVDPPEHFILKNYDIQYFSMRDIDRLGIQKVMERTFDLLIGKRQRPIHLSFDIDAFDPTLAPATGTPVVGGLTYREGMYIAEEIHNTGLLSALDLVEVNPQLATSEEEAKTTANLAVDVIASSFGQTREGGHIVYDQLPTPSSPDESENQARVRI

[7] = target: T3, Proteasome subunit beta (Trypanosoma cruzi) (UniProt O96673); assay: Trypanosoma cruzi proteasome chymotrypsin-like activity (TcProtChymo) assay.; further: in the data most compounds retested in dose-response had high values; type: functional; settings: 9.37 µM
T3 sequence (whole entry): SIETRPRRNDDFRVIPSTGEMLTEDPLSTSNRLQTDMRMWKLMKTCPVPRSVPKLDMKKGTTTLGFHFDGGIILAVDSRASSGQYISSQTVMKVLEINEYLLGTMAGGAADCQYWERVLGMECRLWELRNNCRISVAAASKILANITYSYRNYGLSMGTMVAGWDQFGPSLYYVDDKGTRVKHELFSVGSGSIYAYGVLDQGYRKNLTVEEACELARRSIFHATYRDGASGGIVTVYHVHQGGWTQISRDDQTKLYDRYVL

[8] = organism: Homo sapiens; assay: To identify inhibition of the IFN signalling (Jak-Stat) pathway via expression of an eGFP reporter gene under the control of an IFN-stimulated response element (ISRE) containing MxA promoter.; type: functional; settings: 30 µM
[9] = target: T4, Tyrosyl-tRNA synthetase, putative (Trypanosoma cruzi (strain CL Brener)) (UniProt Q4DSP6); assay: Trypanosoma cruzi tyrosyl tRNA synthetase (TcYRS) _High Tyrosine SOP; type: functional; settings: 30 µM; further: in the data most compounds retested in dose-response had high values
T4 sequence (whole entry): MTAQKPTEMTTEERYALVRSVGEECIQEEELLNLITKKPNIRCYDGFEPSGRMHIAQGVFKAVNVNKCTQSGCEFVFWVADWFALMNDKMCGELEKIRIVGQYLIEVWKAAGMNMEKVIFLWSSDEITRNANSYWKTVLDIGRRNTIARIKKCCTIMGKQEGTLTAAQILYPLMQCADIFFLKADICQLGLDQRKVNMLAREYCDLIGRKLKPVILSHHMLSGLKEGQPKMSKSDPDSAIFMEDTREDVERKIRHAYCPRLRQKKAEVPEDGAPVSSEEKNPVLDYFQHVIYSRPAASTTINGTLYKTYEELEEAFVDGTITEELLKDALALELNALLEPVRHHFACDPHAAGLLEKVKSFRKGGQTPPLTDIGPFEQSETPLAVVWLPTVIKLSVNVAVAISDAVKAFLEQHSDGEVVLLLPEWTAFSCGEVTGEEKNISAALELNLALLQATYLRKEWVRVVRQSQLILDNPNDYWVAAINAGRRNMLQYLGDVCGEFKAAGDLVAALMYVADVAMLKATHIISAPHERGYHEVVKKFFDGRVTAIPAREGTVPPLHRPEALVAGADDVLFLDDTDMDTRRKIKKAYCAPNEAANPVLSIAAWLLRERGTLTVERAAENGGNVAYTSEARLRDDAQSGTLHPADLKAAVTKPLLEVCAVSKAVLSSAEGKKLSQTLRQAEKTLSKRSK

[10] = target: T4, Tyrosyl-tRNA synthetase, putative (Trypanosoma cruzi (strain CL Brener)); assay: Trypanosoma cruzi tyrosyl tRNA synthetase (TcYRS) SOP; type: functional; settings: 30 µM
[11] = target: Chromo domain-containing protein 1 (Saccharomyces cerevisiae (strain ATCC 204508 / S288c) (Baker's yeast)) (UniProt P32657); assay: ScCHD-1 Enzyme Inhibition Assay; type: functional; settings: 30 µM; further: in the data most compounds retested in dose-response had high values
Chain of Chromo domain-containing protein 1 (Saccharomyces cerevisiae (strain ATCC 204508 / S288c) (Baker's yeast)) (P32657 whole entry, the tested form may be a part): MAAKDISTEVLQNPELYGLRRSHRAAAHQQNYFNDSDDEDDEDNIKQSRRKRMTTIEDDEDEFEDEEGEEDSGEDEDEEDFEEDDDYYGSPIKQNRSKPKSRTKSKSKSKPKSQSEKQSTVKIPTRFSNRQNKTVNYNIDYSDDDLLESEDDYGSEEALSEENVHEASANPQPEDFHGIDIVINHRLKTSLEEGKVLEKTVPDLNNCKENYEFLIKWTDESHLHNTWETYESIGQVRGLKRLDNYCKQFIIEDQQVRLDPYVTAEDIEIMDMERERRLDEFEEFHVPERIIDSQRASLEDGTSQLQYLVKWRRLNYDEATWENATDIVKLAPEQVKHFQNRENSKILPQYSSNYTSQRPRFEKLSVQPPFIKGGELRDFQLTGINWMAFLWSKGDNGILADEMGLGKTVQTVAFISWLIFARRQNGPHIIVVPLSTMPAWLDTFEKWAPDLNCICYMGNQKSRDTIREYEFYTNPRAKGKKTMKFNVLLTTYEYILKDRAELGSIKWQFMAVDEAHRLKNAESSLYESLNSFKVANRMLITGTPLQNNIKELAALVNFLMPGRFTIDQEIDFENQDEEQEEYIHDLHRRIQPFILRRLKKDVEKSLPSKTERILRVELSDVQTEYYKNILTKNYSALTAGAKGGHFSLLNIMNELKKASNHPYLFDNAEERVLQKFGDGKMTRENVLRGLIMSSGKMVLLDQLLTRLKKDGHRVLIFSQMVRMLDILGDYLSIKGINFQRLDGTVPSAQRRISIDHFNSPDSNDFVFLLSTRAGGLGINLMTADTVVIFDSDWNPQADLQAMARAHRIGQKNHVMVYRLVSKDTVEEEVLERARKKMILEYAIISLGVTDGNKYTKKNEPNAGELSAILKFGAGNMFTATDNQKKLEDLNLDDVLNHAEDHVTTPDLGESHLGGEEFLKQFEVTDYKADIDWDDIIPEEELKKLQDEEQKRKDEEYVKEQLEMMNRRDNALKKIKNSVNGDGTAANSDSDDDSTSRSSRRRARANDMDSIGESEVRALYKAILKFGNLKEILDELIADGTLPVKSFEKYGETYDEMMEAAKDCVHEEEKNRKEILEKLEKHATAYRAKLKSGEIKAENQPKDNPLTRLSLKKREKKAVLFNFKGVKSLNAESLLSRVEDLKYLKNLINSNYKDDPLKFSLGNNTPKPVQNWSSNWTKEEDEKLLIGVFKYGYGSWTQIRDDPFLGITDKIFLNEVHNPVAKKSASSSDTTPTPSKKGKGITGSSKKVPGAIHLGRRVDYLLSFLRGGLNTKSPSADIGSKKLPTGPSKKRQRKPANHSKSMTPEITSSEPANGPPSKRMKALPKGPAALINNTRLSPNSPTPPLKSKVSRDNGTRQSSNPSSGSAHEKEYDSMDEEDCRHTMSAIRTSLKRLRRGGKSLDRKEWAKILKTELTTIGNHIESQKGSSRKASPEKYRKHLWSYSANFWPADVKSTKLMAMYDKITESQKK

Chain of Protein translocase subunit SecA (Escherichia coli (strain K12)) (P10408 whole entry): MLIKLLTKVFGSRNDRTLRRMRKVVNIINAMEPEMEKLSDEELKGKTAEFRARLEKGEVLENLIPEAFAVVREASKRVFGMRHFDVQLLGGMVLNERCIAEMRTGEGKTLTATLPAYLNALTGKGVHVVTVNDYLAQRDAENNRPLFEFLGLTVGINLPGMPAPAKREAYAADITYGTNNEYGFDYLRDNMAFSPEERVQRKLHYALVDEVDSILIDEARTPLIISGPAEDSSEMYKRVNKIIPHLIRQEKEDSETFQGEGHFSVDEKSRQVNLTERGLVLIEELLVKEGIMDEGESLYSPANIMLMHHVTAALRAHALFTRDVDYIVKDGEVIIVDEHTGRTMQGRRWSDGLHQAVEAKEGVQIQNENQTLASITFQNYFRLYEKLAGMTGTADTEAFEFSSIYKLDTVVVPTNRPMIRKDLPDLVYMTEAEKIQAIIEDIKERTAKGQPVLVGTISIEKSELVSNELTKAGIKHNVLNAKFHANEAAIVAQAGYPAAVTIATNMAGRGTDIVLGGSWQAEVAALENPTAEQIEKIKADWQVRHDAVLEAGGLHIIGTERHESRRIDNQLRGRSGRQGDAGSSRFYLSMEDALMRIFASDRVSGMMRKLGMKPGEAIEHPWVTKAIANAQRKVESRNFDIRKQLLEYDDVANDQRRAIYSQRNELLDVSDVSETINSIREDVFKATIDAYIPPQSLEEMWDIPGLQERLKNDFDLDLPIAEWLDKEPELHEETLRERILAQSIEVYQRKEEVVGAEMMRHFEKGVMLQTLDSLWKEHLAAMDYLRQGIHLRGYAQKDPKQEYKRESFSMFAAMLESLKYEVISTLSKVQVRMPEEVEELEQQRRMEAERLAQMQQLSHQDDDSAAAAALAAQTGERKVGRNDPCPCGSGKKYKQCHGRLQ

Compound	Percent Effect [1] [%]	Percent Effect [2] [%]	Percent Effect [3] [%]	Percent Effect [4] [%]	Percent Effect [5] [%]	Percent Effect [6] [%]	Percent Effect [7] [%]	Percent Effect [8] [%]	Percent Effect [9] [%]	Percent Effect [10] [%]	Percent Effect [11] [%]
CCCS(=O)(=O)NCc1cccnc1OCC	0.771	2.6	-1.14	3.55	1.28	-5.52	6.32	13.3	1.07	-1.24	-7.12
CNC(=O)CS(=O)(=O)C1CCN(S(=O)(=O)c2ccccc2Br)CC1	1.17	0	4.03	13.4	4.5	5.46	2.31	26.1	1.07	2.5	-0.751
O[C@H]1[C@H](n2cc(-c3cccnc3)nn2)c2ccccc2C12CCNCC2	-1.28	4.17	-0.513	14.2	2.82	12.4	3.86	-3.37	3.16	10.3	-3.88
O=C1CC(c2cccnc2)c2c(c(C(=O)O)cn2-c2ccccc2)N1 (stereo unspecified)	-3.57	6.67	-32.4	-0.792	-3.14	6.16	14.6	11.4	3.17	10.3	-8.81
CN(C)C(=O)c1ccc2c(c1)N(C)C(CC(=O)NCCC(C)(C)C)CO2 (stereo unspecified)	-3.89	9.72	3.96	13.4	5.73	22.1	14.4	2.35	3.16	10.3	-5.3
Cc1ccc(CN2CCC3(C2)C(=O)N(CC(C)C)c2ccccc23)s1 (stereo unspecified)	-1.13	-16.2	-0.146	1.8	-6.25	3.75	7.02	7.39	10.9	13.4	-7.96
O=S1(=O)C[C@@H]2[C@H](C1)N(Cc1cc(Cl)cc(Cl)c1)CCN2CC1CC1	-4.25	8	-0.723	-1.32	-2.24	1.56	12	22.5	2.73	11.1	-6.73
CN1CCN(c2nc(O)c3c(-c4ccccn4)ccnc3n2)CC1	-4.77	0	6.93	2.2	-2.24	-7.1	18.1	-16.4	6.38	10.4	-7.72
CC(C)N(C)Cc1cnc2n1CCN(CCc1ccccc1)C2	-3.87	5.41	23.2	-2.38	0.586	-2.92	9.04	-8.89	6.93	8.54	0.182
Cc1nc(CN2C(=O)COC3(CCN(Cc4nccs4)CC3)C2C)cs1 (stereo unspecified)	-1.57	0	-5.34	5.68	4.56	-4.39	2.48	-3.19	6.25	13.6	-5.58
Cc1nc(CN2CCCC2c2c(C)nn(C)c2Cl)no1 (stereo unspecified)	-2.73	5.26	-8.02	-3	-2.33	-3.24	-9.22	-11.3	3.45	-1.24	6.8
